Here are results for 39 compounds from PubChem BioAssay AID624331 (National Center for Advancing Translational Sciences (NCATS), 2012).

Results filed as inconclusive are left out. A call without a number means that no potency is given here. Active and inactive are the calls of the source. Calls follow the shape of the dose curve; as a rule, active = well fitted activation curve with a large enough effect; inconclusive = small, poorly fitted or top-dose-only effect; inactive = no such curve, though single readings can be large or run the other way.
Potency is read from the fitted curve at half-maximal effect.

A short description of the assay: qHTS assay for re-activators of p53 using a Luc reporter: Hit Validation with no p53 Expressed. As to conditions: p53-null cells, luciferase reporter counter-screen; series mostly up to 46.1 µM. The procedure, abridged:
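Counter-screen of primary hits in a cell line not transfected with p53, in Opti-MEM with 10% FBS; compounds at several concentrations (10 mM stock, 1:5; top 46.1 µM in well), 24 h at 37 deg C, 5% CO2. Luminescence read after 10 min with Amplite reagent.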
Take `N#CC(c1ccccc1)C1CCN(Cc2ccccc2)CC1` (centres undefined): the Potency result was “inactive”.
The entry for `CCC(C)C(=O)N1CCc2cc(-c3csc(N)n3)ccc21` (centres undefined) is “inactive”; for `Cc1ccc(-c2cc(-c3ccccc3Cl)[nH]n2)c(O)c1` it is “inactive”; for `Cc1ccc(C(C)C)c(OCc2ccc(C(=O)N/N=C/c3ccc(O)cc3O)cc2)c1` it is “inactive”.
The entry for `Cc1cccc(-n2c(C)cc(/C=N\NC(=O)c3cccs3)c2C)c1` is “inactive”.
To `O=C(CCCN1C(=O)/C(=C/c2ccco2)SC1=S)Nc1ccccc1` belongs “inactive”; to `ON=C1c2cc(OCCN3CCCCC3)ccc2-c2ccc(OCCN3CCCCC3)cc21`, “inactive”.
As for `O=C1CCCC(O)=C1N=Nc1c(Cl)cc(Cl)cc1Cl`, the Potency result is “inactive”.
Regarding `Cc1cccc(NC(=S)NC(=O)C2CC2)c1`, the Potency entry is “inactive”.
Take `O=C(N/N=C/c1ccccc1O)C1CC(=O)N(c2ccc(Cl)cc2)C1` (centres undefined): the Potency entry is “inactive”.
As for `COCCCN=C(c1ccco1)n1c(=S)nc(-c2ccco2)n(CCCOC)c1=S`, the Potency result is “inactive”.
`c1ccc(-c2nnc(-c3ccccn3)nc2NC2CCCCC2)cc1`: the Potency result is “inactive”.
For `O=C(Nc1nc2ccccc2s1)c1ccc2c(c1)OCO2`, the Potency result is “inactive”.
Take `C/C(=C\C(=O)c1ccccc1)Nc1ccc2c(c1)OCO2`: the Potency entry was “inactive”.
The entry for `O=c1sc(/C=N/Nc2ccccc2)c(Cl)n1Cc1ccccc1` is “inactive”; for `O=c1oc2ccccc2nc1/C=C(O)/C=C/c1ccc(F)cc1` it is “inactive”.
The entry for `c1ccc2oc(C3=NNC(=NC4CC4)SC3)cc2c1` is “inactive”; for `O=C(N/N=C(\c1ccccc1)c1ccccn1)c1ccccc1Cl` it is “inactive”.
The entry for `COC(=O)CSc1nc2cc(OC)ccc2cc1C#N` is “inactive”.
Take `Nc1nonc1-n1nnc(C(=O)N/N=C/c2ccc(OCc3cccc(Cl)c3)cc2)c1CN1CCCCC1`: the Potency entry was “inactive”.
The entry for `CNC(=S)N/N=C(\C)c1ccc(N2CCOCC2)cc1` is “inactive”.
To `O=C(NC(=S)Nc1nc2ccccc2s1)c1ccco1` belongs “inactive”; to `COc1cc(CN2CCCCC2C(=O)Nc2ccc(Oc3ccccc3)nc2)ccc1O` (centres undefined), “inactive”; to `O=C(CC1CCCCC1)NCc1ccc(Cl)cc1`, “inactive”.
To `Cc1cnc(C(=O)OCC(=O)c2csc(N3CCCCC3)n2)cn1` belongs “inactive”.
On to `CCSc1nnc(SCC(=O)NC2CCCCC2)s1`, for which the Potency entry was “inactive”.
Regarding `COC(=O)c1ccc(CSc2nnc(-c3c[nH]c4ccccc34)n2-c2ccccc2)cc1`, the Potency entry is “inactive”.
In the case of `Cc1ccc(C(=O)OC(C)C(=O)Nc2ccc3c(c2)OCO3)c(O)c1` (centres undefined), the Potency entry is “inactive”.
As for `COc1ccc(N2CCN(CC(=O)Nc3ccc(C)cc3)CC2)cc1`, the Potency result was “inactive”.
As to `O=S(=O)(N/N=C/c1ccccc1OCc1ccc(Cl)cc1)c1ccccc1`, the Potency entry is “inactive”.
With `COc1ccc(C(=O)O/N=C(\N)c2ccccc2)c(OC)c1`, the Potency is 1.16 µM (active).
Consider `Cc1cccc(C(=O)OCC(=O)N2CCCCCC2)c1O`, for which the Potency entry was “inactive”.
To `O=C(CCS(=O)(=O)c1ccccc1)Nc1ccc(-c2nc3ccccc3s2)cc1` belongs “inactive”; to `Cc1ccc(NC(=O)CCN2C(=O)c3cccc([N+](=O)[O-])c3C2=O)c(Br)c1`, “inactive”.
On to `COc1ccc2oc(C(=O)Nc3nnc(C)s3)c(C)c2c1`, for which the Potency result is “inactive”.
The entry for `O=C(/C=C/c1ccco1)Nc1ccccn1` is “inactive”; for `CS(=O)(=O)N1CCC(C(=O)Nc2cc(Cl)c(Cl)cc2Cl)CC1` it is “inactive”; for `Cc1ccc(Nc2nc(N)nc(CSc3nccn3C)n2)cc1` it is “inactive”.
The entry for `O=C(COC(=O)c1cccnc1Cl)Nc1ccc(N2CCCCC2)cc1` is “inactive”.
